Drawing on the supplement of paper PMC9337992, this text covers cell proliferation for three molecules.

± gives the standard deviation of the averaged measurements.

Test in all cases: cell proliferation (confluence) relative to DMSO control; higher = less growth inhibition
Holding throughout (conditions): 5 uM; 6 d

The test system of one test is BT549. In short, it runs like this: (§1)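 Triple-negative breast cancer cell lines were seeded into 384-well plates at 500 cells per well. Once they had attached, each epigenetic chemical probe in DMSO was added at a final 5 μM for 6 d, with four replicate wells per compound on every plate. Images were taken on an IncuCyte ZOOM with a ×10 objective in phase-contrast and processed in Incucyte 2016 software. Confluence was expressed relative to wells given DMSO alone.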

For another test, the system named is CAL120. In short, it runs like this:
as §1

A further test relates to HCC1143. The method in brief:
as §1

For another test, the system named is HCC1395. In short, it runs like this: as §1
The test system of another test is HCC153. In short, it runs like this: as §1
Another test concerns HCC1806. The method in brief:
as §1

Another test has as its system HCC38. In short, it runs like this:
as §1

The test system of another test is HCC70. In short, it runs like this:
as §1

Another test relates to Hs578-T. In short, it runs like this:
as §1

The next test concerns MB157. The method in brief:
as §1

A further test relates to SUM149-PT. The method in brief: as §1
In the next test the test system is SUM159-PT. In short, it runs like this:
as §1

For the molecule `COc1cc(C(=O)N2CC[C@@H](O)[C@@H](N)C2)cc2nc(-c3cc4ccccc4n3CC3CC3)n(C)c12`, the cell proliferation worked out at 97.5 ± 1.7% with BT549; 97.9 ± 2.2% with CAL120; 97.3 ± 1.2% in the test on HCC1143; 99.953 ± 0.017% in the test with HCC1395; 59.2 ± 12% with HCC153; 79.3 ± 7.7% in the test on HCC1806. Besides, the cell proliferation is 99.49 ± 0.46% with HCC38; 88.1 ± 8% with HCC70; 97.5 ± 1.4% in the test with Hs578-T; 90.8 ± 11% in the test on MB157; 87.2 ± 9.1% in the test with SUM149-PT; 99.994 ± 0.0032% in the test on SUM159-PT.

As to `c1ccc([C@@H]2C[C@H]2NC2CCNCC2)cc1`, the cell proliferation is 99.73 ± 0.11% with BT549; 90.8 ± 1.6% in the test on CAL120; 97.61 ± 0.58% in the test on HCC1143; 99.99 ± 0.0084% with HCC1395; 86.3 ± 2.5% in the test on HCC153; 99.68 ± 0.28% in the test with HCC1806. In addition, the cell proliferation in the test on HCC38 is 99.69 ± 0.18%; in the test on HCC70, 90.9 ± 5.3%; in the test with Hs578-T, 96.3 ± 1.6%; in the test on MB157, 86.3 ± 7.8%; in the test on SUM149-PT, 64.1 ± 20%; in the test with SUM159-PT it was 99.974 ± 0.029%.

Turning to `O=C(O)CNC(=O)c1c(O)c2ccccc2n(Cc2ccccc2)c1=O`, the cell proliferation in the test on BT549 was found to be 99.17 ± 0.41%; in the test with CAL120, 88.7 ± 5.2%; in the test with HCC1143 it was 97.3 ± 1.9%; with HCC1395, 99.51 ± 0.21%; in the test on HCC153, 83.7 ± 4.2%; in the test on HCC1806, 98.07 ± 0.77%. The cell proliferation in the test with HCC38 was determined as 98.2 ± 1.1%; in the test on HCC70, 98.48 ± 0.74%; with Hs578-T, 95 ± 1.8%; in the test with MB157, 95.4 ± 3.5%; in the test with SUM149-PT, 88 ± 5%; in the test with SUM159-PT it was 99.986 ± 0.0083%.
